{"source": "the OligoGym collection", "data": [{"target": "GABRA1", "test": "pooled miR-30 sensor sort-seq; sequence = guide strand", "conditions": "shRNA", "values": [{"sequence": "TAGCTTGTGAAATTTAGGCAGG", "sensor-assay potency score (higher = more potent)": -0.747}, {"sequence": "TTGTATAAGCATAACTTCCAAA", "sensor-assay potency score (higher = more potent)": -0.726}, {"sequence": "TTTCTTGTATCTTTGAACCATC", "sensor-assay potency score (higher = more potent)": -0.813}, {"sequence": "TTAACAACATTCCAACAGCTAA", "sensor-assay potency score (higher = more potent)": -1.39}, {"sequence": "TTGTCCAAGAAGGTCATACTGG", "sensor-assay potency score (higher = more potent)": -0.186}, {"sequence": "TTAAATATCTGTTAAACTCTAT", "sensor-assay potency score (higher = more potent)": -0.0161}, {"sequence": "TTAGACGTGATCCATCTTCTGC", "sensor-assay potency score (higher = more potent)": -0.591}, {"sequence": "TTTATCTCTAAAACATCTGGGC", "sensor-assay potency score (higher = more potent)": 0.106}, {"sequence": "ATTGTCATAACCATCTAGGAGT", "sensor-assay potency score (higher = more potent)": -0.817}, {"sequence": "TTTTCTTGTATCTTTGAACCAT", "sensor-assay potency score (higher = more potent)": 0.355}, {"sequence": "TACAATGAGCAACTGCACCTTT", "sensor-assay potency score (higher = more potent)": 0.167}, {"sequence": "TACTTGACTGGACAATTCCAGA", "sensor-assay potency score (higher = more potent)": -1.07}]}, {"target": "GABRB2", "test": "pooled miR-30 sensor sort-seq; sequence = guide strand", "conditions": "shRNA", "values": [{"sequence": "TACATTATAGGACAGCCTCTTA", "sensor-assay potency score (higher = more potent)": -0.982}, {"sequence": "TTGTTGAAAGTACATTGTCAAG", "sensor-assay potency score (higher = more potent)": -1.79}, {"sequence": "TTAACCAGCGACATATTACTAG", "sensor-assay potency score (higher = more potent)": -0.576}, {"sequence": "TGAAGCATCGTAATTAATCCAG", "sensor-assay potency score (higher = more potent)": -0.467}, {"sequence": "TTCAGGAGTCTATCCACCGTCT", "sensor-assay potency score (higher = more potent)": 0.156}, {"sequence": "TCTGAGTCCATAAAGGACGGTG", "sensor-assay potency score (higher = more potent)": -0.531}, {"sequence": "TTAAAGCTGAGGGATAACCTGG", "sensor-assay potency score (higher = more potent)": -0.689}, {"sequence": "TGAAAGTACATTGTCAAGGTAT", "sensor-assay potency score (higher = more potent)": 0.245}, {"sequence": "TTTGTAATCTACAATAGAGAAC", "sensor-assay potency score (higher = more potent)": -1.05}, {"sequence": "TATTACATTATAGGACAGCCTC", "sensor-assay potency score (higher = more potent)": -0.766}, {"sequence": "TCATAGGCTAGCATTGTGCTTC", "sensor-assay potency score (higher = more potent)": -0.299}, {"sequence": "TTAATCCAGAAGGAGACCCAGG", "sensor-assay potency score (higher = more potent)": -0.469}, {"sequence": "TATCTCTCCAGGCTTGTTGAAA", "sensor-assay potency score (higher = more potent)": -1.12}, {"sequence": "TTTCTCTTAAGCTTAAAGCTGA", "sensor-assay potency score (higher = more potent)": -0.0649}, {"sequence": "TTTCAGGAGTCTATCCACCGTC", "sensor-assay potency score (higher = more potent)": -0.228}, {"sequence": "TCAGAAACCATATCGATGCTGG", "sensor-assay potency score (higher = more potent)": 0.313}, {"sequence": "TTATCGTTCAGGAAATAGGTAT", "sensor-assay potency score (higher = more potent)": -0.408}, {"sequence": "TAGGCTAGCATTGTGCTTCTGG", "sensor-assay potency score (higher = more potent)": 0.754}, {"sequence": "TTGCGCCACATGTCGTTCCAGA", "sensor-assay potency score (higher = more potent)": -0.912}, {"sequence": "TAATCTACAATAGAGAACTGTG", "sensor-assay potency score (higher = more potent)": -0.184}, {"sequence": "TTACATTATAGGACAGCCTCTT", "sensor-assay potency score (higher = more potent)": -0.0422}, {"sequence": "TCTACAATAGAGAACTGTGGAA", "sensor-assay potency score (higher = more potent)": -0.939}]}, {"target": "GABRP", "test": "pooled miR-30 sensor sort-seq; sequence = guide strand", "conditions": "shRNA", "values": [{"sequence": "TAGTAATACTGACTTCTTCTAC", "sensor-assay potency score (higher = more potent)": -0.185}, {"sequence": "TTTCATTGTCAAGTCACTGTAG", "sensor-assay potency score (higher = more potent)": 0.714}, {"sequence": "ATAGTGATCAACATTACTGGGG", "sensor-assay potency score (higher = more potent)": 0.527}, {"sequence": "TATGGTGGCTGTGTAGTCCATG", "sensor-assay potency score (higher = more potent)": -0.102}, {"sequence": "TTTTCTCGGAAGACAAACTTGA", "sensor-assay potency score (higher = more potent)": -0.264}, {"sequence": "TACATCATTATCTTGTCCTGTT", "sensor-assay potency score (higher = more potent)": 0.716}]}]}
